For 60 compounds, Inhibition results are on record in ChEMBL document CHEMBL4513141, “CO-ADD screening of NIH (USA) - Clinical Collection” (2021).

“And” between values parts separate entries of the source, which are not always exact repeats. Identical values can stand only once. Potency and affinity values are given separately.

The term Inhibition denotes the drop in the measured response relative to a control, in per cent.

One test relates to Staphylococcus aureus. The settings on record: Concentration 20 uM, ASSAY_TEST Inhibition of Bacterial Growth, detection method Absorption (OD600), MEDIA CAMHB, plate type 384well, NBS, CORNING #3640, time 18 hr.
The next test relates to Escherichia coli. The settings on record: Concentration 20 uM, ASSAY_TEST Inhibition of Bacterial Growth, detection method Absorption (OD600), MEDIA CAMHB, plate type 384well, NBS, CORNING #3640, time 18 hr.

Turning to `CC#C[C@]1(O)CC[C@H]2[C@@H]3CCC4=CC(=O)CCC4=C3[C@@H](c3ccc(N(C)C)cc3)C[C@@]21C` [MIFEPRISTONE], the Inhibition in the test on Staphylococcus aureus is 11.2%; in the test on Escherichia coli, -7.81%.
`Nc1c2c(nc3c1CCC3)CCCC2` [IPIDACRINE]: the Inhibition in the test on Staphylococcus aureus was 16.52%; in the test on Escherichia coli it was 5.57%.
For `Cl.Nc1nc2ccc(OC(F)(F)F)cc2s1` the same measures were 13.98% and 2.43%.
For the compound `Cc1ccc(S(=O)(=O)NC(=O)NN2CCCCCC2)cc1` [TOLAZAMIDE], the Inhibition with Staphylococcus aureus is listed as 2.29%; in the test on Escherichia coli, -1.66%.
In the same order, the values of `CCN(CC)CCOC(=O)C1(C2CCCCC2)CCCCC1.Cl` [DICYCLOMINE HYDROCHLORIDE] are 8.61% and 0.37%.
For the compound `O=C(O)COCCN1CCN([C@H](c2ccccc2)c2ccc(Cl)cc2)CC1` [LEVOCETIRIZINE], the Inhibition is recorded as 11.65% with Staphylococcus aureus and 5.57% with Escherichia coli.
Take `NS(=O)(=O)c1cc(C(=O)O)c(NCc2ccco2)cc1Cl` [FUROSEMIDE]: the Inhibition is 14.48% in the test on Staphylococcus aureus and -0.33% with Escherichia coli.
For `CC[C@H](C)C(=O)O[C@H]1C[C@@H](C)C=C2C=C[C@H](C)[C@H](CC[C@@H]3C[C@@H](O)CC(=O)O3)[C@H]21` [LOVASTATIN], the results for the Inhibition in the test on Staphylococcus aureus and in the test with Escherichia coli were 9.76% and 0.96%, respectively.
For `CC(=O)OCC(=O)NCCCOc1cccc(CN2CCCCC2)c1.Cl` [ROXATIDINE ACETATE HYDROCHLORIDE] the same measures were 9.98% and 5.49%.
Consider `CCCCC1=NC2(CCCC2)C(=O)N1Cc1ccc(-c2ccccc2-c2nnn[nH]2)cc1` [IRBESARTAN], for which the Inhibition is on record as 6.34% in the test with Staphylococcus aureus and -3.35% in the test with Escherichia coli.
As to `C[C@]12C=CC(=O)C=C1CC[C@@H]1[C@@H]2[C@@H](O)C[C@@]2(C)[C@H]1CC[C@]2(O)C(=O)CO` [PREDNISOLONE], the Inhibition in the test with Staphylococcus aureus was 7.56%; in the test with Escherichia coli, 7.41%.
`COc1ccc2c(c1)c(CC(=O)O)c(C)n2C(=O)c1ccc(Cl)cc1.O`: the Inhibition in the test with Staphylococcus aureus is given as 8.16%; with Escherichia coli, 7.22%.
For `Cc1ccc(N(CC2=NCCN2)c2cccc(O)c2)cc1` [PHENTOLAMINE], the Inhibition was 2.09% in the test with Staphylococcus aureus and -2.29% with Escherichia coli.
As for `OCc1cc(C(O)CNCCCCCCOCCCCc2ccccc2)ccc1O` (stereo not given) [SALMETEROL], the Inhibition in the test with Staphylococcus aureus turned out to be 15.16%; with Escherichia coli, 8.33%.
Take `COc1cc(N)c(Cl)cc1C(=O)N[C@@H]1CCN(CCCOc2ccc(F)cc2)C[C@@H]1OC.O` [(R,S)-CISAPRIDE MONOHYDRATE]: the Inhibition in the test with Staphylococcus aureus is reported as 10.08%; in the test on Escherichia coli it was 2.71%.
For the compound `Cl.Clc1cccc(Cl)c1NC1=NCCN1` [CLONIDINE HYDROCHLORIDE], the results for the Inhibition with Staphylococcus aureus and in the test on Escherichia coli were 11.8% and 4.68%, respectively.
Consider `CC(C)NCC(O)COc1ccc(COCCOC(C)C)cc1.CC(C)NCC(O)COc1ccc(COCCOC(C)C)cc1.O=C(O)/C=C/C(=O)O` (stereo not given) [BISOPROLOL FUMARATE], for which the values for the Inhibition in the test on Staphylococcus aureus and in the test with Escherichia coli were 7.74% and 1.99%, respectively.
`CC(C)Cc1ccc(C(C)C(=O)O)cc1` (stereo not given) [IBUPROFEN]: the Inhibition is recorded as -8.87% in the test on Staphylococcus aureus and 0.37% in the test on Escherichia coli.
Take `Nc1ccn([C@@H]2O[C@H](CO)[C@@H](O)[C@@H]2O)c(=O)n1` [CYTARABINE]: the Inhibition in the test on Staphylococcus aureus is given as 17.83%; in the test with Escherichia coli, -2.15%.
In the case of `Cl.Nc1c2c(nc3ccccc13)CCCC2` [TACRINE HYDROCHLORIDE], the Inhibition was 10.46% with Staphylococcus aureus and 0.14% with Escherichia coli.
Regarding `CCCc1c(OCCCCc2nnn[nH]2)ccc(C(C)=O)c1O` [TOMELUKAST], the Inhibition with Staphylococcus aureus is recorded as 5.76%; with Escherichia coli it was 7.84%.
For `Cl.O.c1cnc(N2CCN(Cc3ccc4c(c3)OCO4)CC2)nc1` the same measures were 13.21% and -1.86%.
With `C#C[C@]1(O)CC[C@H]2[C@@H]3CCc4cc(O)ccc4[C@H]3CC[C@@]21C` [ETHINYL ESTRADIOL], the Inhibition in the test on Staphylococcus aureus was 1.21%; with Escherichia coli, 3.7%.
Turning to `C[C@@H]1C[C@H]2[C@@H]3CCC4=CC(=O)C=C[C@]4(C)[C@@]3(F)[C@@H](O)C[C@]2(C)[C@@]1(O)C(=O)CO` [DEXAMETHASONE], the Inhibition in the test with Staphylococcus aureus (20 µM) is -14.23% and -13.77%; with Escherichia coli (20 µM) it was 5.83% and 4.46%.
Consider `CC1=C(CC(=O)O)c2cc(F)ccc2/C1=C\c1ccc([S+](C)[O-])cc1` (stereo not given), for which the results for the Inhibition with Staphylococcus aureus and in the test on Escherichia coli were 2.19% and 3.68%, respectively.
As for `C[C@]12C=CC(=O)C=C1CC[C@@H]1[C@@H]2[C@@H](O)C[C@@]2(C)[C@H]1CC[C@]2(O)C(=O)COC(=O)CCC(=O)[O-].[Na+]` [PREDNISOLONE SODIUM SUCCINATE], the Inhibition is listed as 5.71% in the test with Staphylococcus aureus and 1.73% in the test with Escherichia coli.
With `N#Cc1ccc(C(c2ccc(C#N)cc2)n2cncn2)cc1` [LETROZOLE], the Inhibition in the test with Staphylococcus aureus is on record as 12.65%; with Escherichia coli, -0.32%.
For `CC(=O)/N=c1/sc(S(N)(=O)=O)nn1C` [METHAZOLAMIDE] the same measures were 5.78% and 3.59%.
With `Nc1ccn([C@@H]2CS[C@H](CO)O2)c(=O)n1` [LAMIVUDINE], the results for the Inhibition with Staphylococcus aureus and in the test with Escherichia coli were 9.88% and 8.04%, respectively.
In the same order, the values of `O=C(O)c1cc(/N=N/c2ccc(S(=O)(=O)Nc3ccccn3)cc2)ccc1O` [SULFASALAZINE] are -13.67% and 7.84%.
Turning to `CCCCC(=O)O[C@H]1CC[C@H]2[C@@H]3CCc4cc(O)ccc4[C@H]3CC[C@]12C` [ESTRADIOL VALERATE], the Inhibition with Staphylococcus aureus worked out at 3.82%; in the test on Escherichia coli, 3.72%.
For `COc1ccc2[nH]c([S+]([O-])Cc3ncc(C)c(OC)c3C)nc2c1` (stereo not given) [OMEPRAZOLE], the results for the Inhibition in the test on Staphylococcus aureus and in the test on Escherichia coli were 3.38% and -0.65%, respectively.
For the compound `Nc1nc2c(ncn2COCCO)c(=O)[nH]1` [ACYCLOVIR], the figures for the Inhibition in the test on Staphylococcus aureus and with Escherichia coli were -22.02% and 4.79%, respectively.
Regarding `CC12CCC(=O)C=C1CCC1C2CCC2(C)C1CCC2(O)C(=O)CO` (stereo not given), the figures for the Inhibition with Staphylococcus aureus and in the test on Escherichia coli were 8.54% and -7.68%, respectively.
For `CC(=O)OCC(=O)[C@@]1(O)CC[C@H]2[C@@H]3CCC4=CC(=O)CC[C@]4(C)[C@H]3[C@@H](O)C[C@@]21C` [HYDROCORTISONE ACETATE] the same measures were 9.41% and 0.56%.
In the same order, the values of `COc1ccc(CC2c3cc(OC)c(OC)cc3CC[N+]2(C)CCC(=O)OCCCCCOC(=O)CC[N+]2(C)CCc3cc(OC)c(OC)cc3C2Cc2ccc(OC)c(OC)c2)cc1OC.O=S(=O)(O)c1ccccc1` (stereo not given) are 4.52% and 6.82%.
As to `COc1ccc2cc(CCC(C)=O)ccc2c1` [NABUMETONE], the values for the Inhibition with Staphylococcus aureus and in the test on Escherichia coli were 14% and 3.66%, respectively.
For `CCN(CC)CCOC(=O)c1ccc(N)cc1.Cl` [PROCAINE HYDROCHLORIDE], the figures for the Inhibition with Staphylococcus aureus and with Escherichia coli were 7.14% and 4.36%, respectively.
As to `CCN(CC)CCOc1ccc(C(=C(Cl)c2ccccc2)c2ccccc2)cc1.O=C(O)CC(O)(CC(=O)O)C(=O)O` [CLOMIPHENE CITRATE], the Inhibition came out at 43.2% in the test on Staphylococcus aureus and 2.4% in the test with Escherichia coli.
Turning to `O=c1c(O[C@@H]2O[C@H](CO)[C@@H](O)[C@H](O)[C@H]2O)c(-c2ccc(O)c(O)c2)oc2cc(O)cc(O)c12` [ISOQUERCETIN], the Inhibition with Staphylococcus aureus is given as 18.79%; with Escherichia coli, -1.78%.
As for `C[n+]1ccccc1/C=N/O.[Cl-]` [PRALIDOXIME CHLORIDE], the figures for the Inhibition in the test with Staphylococcus aureus and with Escherichia coli were 12.69% and 4.53%, respectively.
For `CC(Cc1ccccc1)(NC(=O)CN)c1ccccc1.Cl` (stereo not given) [REMACEMIDE HYDROCHLORIDE] the same measures were 12.25% and -0.35%.
Take `CN[C@@H]1[C@H](O)[C@H](NC)[C@H]2O[C@@]3(O)C(=O)C[C@@H](C)O[C@H]3O[C@@H]2[C@H]1O.Cl.Cl.Cl.O.O.O`: the Inhibition in the test on Staphylococcus aureus is given as 11.03%; in the test on Escherichia coli, 29.97%.
For `CCCCC(=O)OC1(C(=O)CO)CCC2C3CCC4=CC(=O)CCC4(C)C3C(O)CC21C` (stereo not given), the values for the Inhibition in the test on Staphylococcus aureus and in the test with Escherichia coli were 4.02% and 3.22%, respectively.
As to `CC(=O)NCCCCCCNC(C)=O` [HEXAMETHYLENEBISACETAMIDE], the results for the Inhibition in the test with Staphylococcus aureus and in the test with Escherichia coli were -6.23% and 3.8%, respectively.
Consider `NS(=O)(=O)c1cc2c(cc1C(F)(F)F)NC(Cc1ccccc1)NS2(=O)=O` (stereo not given) [BENDROFLUMETHIAZIDE], for which the Inhibition in the test on Staphylococcus aureus was 4.68%; with Escherichia coli it was -3.75%.
Take `CCN(CC)CC1CCCCN1CC(=O)N1c2ccccc2C(=O)Nc2cccnc21` (stereo not given) [OTENZEPAD]: the Inhibition in the test on Staphylococcus aureus is on record as 7.92%; with Escherichia coli it was 5.55%.
In the case of `Oc1ncc(F)cn1`, the Inhibition in the test on Staphylococcus aureus stood at 12.62%; in the test on Escherichia coli, 10.23%.
Consider `CC(C)(S)C(N)C(=O)O` (stereo not drawn) [DL-PENICILLAMINE], for which the Inhibition with Staphylococcus aureus is 15.93%; in the test with Escherichia coli, -3.28%.
As for `CN(C)CCCN1c2ccccc2Sc2ccc(Cl)cc21.Cl` [CHLORPROMAZINE HYDROCHLORIDE], the Inhibition in the test on Staphylococcus aureus worked out at 10.22%; in the test with Escherichia coli, 2.59%.
As to `O=C(O)CCc1nc(-c2ccccc2)c(-c2ccccc2)o1` [OXAPROZIN], the Inhibition with Staphylococcus aureus is reported as 10.43%; in the test on Escherichia coli, 2.77%.
Turning to `CN1CCCCC1CCN1c2ccccc2Sc2ccc([S+](C)[O-])cc21.O=S(=O)(O)c1ccccc1` (stereo not given) [MESORIDAZINE BESYLATE], the figures for the Inhibition in the test with Staphylococcus aureus and with Escherichia coli were -15.92% and 4.24%, respectively.
As for `C=C[C@H]1CN2CC[C@H]1C[C@@H]2[C@@H](O)c1ccnc2ccc(OC)cc12` [QUINIDINE], the results for the Inhibition with Staphylococcus aureus and in the test on Escherichia coli were 10.07% and -1.55%, respectively.
`CCOC(=O)C1=C(C)NC(C)=C(C(=O)OC)C1c1cccc(Cl)c1Cl` (stereo not given) [FELODIPINE]: the values for the Inhibition in the test with Staphylococcus aureus and in the test on Escherichia coli were 13.21% and 4.41%, respectively.
In the same order, the values of `CCCc1cc(=O)[nH]c(=S)[nH]1` [PROPYLTHIOURACIL] are 17.4% and 8.71%.
With `CN(C)CCOC(c1ccc(Cl)cc1)c1ccccn1.O=C(O)/C=C\C(=O)O` (stereo not given) [CARBINOXAMINE MALEATE], the Inhibition with Staphylococcus aureus was determined as 10.84%; in the test with Escherichia coli, 3.54%.
On to `CS(=O)(=O)c1ccc(C2=C(c3ccccc3)C(=O)OC2)cc1` [ROFECOXIB], for which the Inhibition in the test with Staphylococcus aureus is recorded as 8.94%; in the test with Escherichia coli it was -7.03%.
For `CC1(C)S[C@@H]2[C@H](NC(=O)[C@H](N)c3ccc(O)cc3)C(=O)N2[C@H]1C(=O)O` [AMOXICILLIN] the same measures were 15.09% and 7.14%.
In the case of `COc1ccccc1OCCNCC(O)COc1cccc2[nH]c3ccccc3c12` (stereo not given) [CARVEDILOL], the Inhibition with Staphylococcus aureus came to 10.39%; in the test on Escherichia coli it was 6.44%.
For `C#C[C@]1(O)CC[C@H]2[C@@H]3[C@H](C)CC4=C(CCC(=O)C4)[C@H]3CC[C@@]21C` [TIBOLONE] the same measures were 12.93% and 2.02%.
